Screens (PubChem)
a7 integrin act = qHTS for Activators of Integrin-Mediated Alleviation for Muscular Dystrophy; alpha7betagal myoblasts, beta-gal FDG fluorescence, 48 h; Potency, µM (titrated, usually from 38.3 µM), for inactives: top-dose activation, most hits filed as activators; actives 0.064% (n = 350,000); AID 624291, 2012;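 also: 100% = response of the positive control SU9516; nearly all actives have a fitted effect of over 60% in size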
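Alpha7betagal+/- myoblasts (passage 13) were plated 16-24 hr, then exposed to compounds (1:260 dilution of DMSO stock) for 48 hours at 37C. After MPER lysis, β-galactosidase reporter activity was read as FDG fluorescence (ex 480/em 540) after 30 minutes.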
VP16 counter = VP16 counterscreen qHTS for inhibitors of ROR gamma transcriptional activity; Drosophila S2 Gal4-VP16 UAS-luciferase, luminescence, 20 h; Potency, µM (titrated, usually from 53.6 µM), without a hit: top-dose activity, negative = inhibition, usual class: inhibitors; actives 3.5% (n = 310,000); AID 2546, 2010;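 also: Gal4-VP16 expression switched on by copper sulfate through the metallothionein promoter; % is scaled to controls: 0 for no effect and ±100 for the full control effect; nearly all actives have a fitted effect of over 50% in size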
RORgamma inh = qHTS for inhibitors of ROR gamma transcriptional activity. Nuclear receptor ROR-gamma (Mus musculus), P51450. Drosophila S2 Gal4-RORgamma UAS-luciferase reporter, 20 h. Potency, µM (series often up to 53.6 µM), inactives show top-dose activity change, negative = inhibition, hits mostly inhibitors. actives 5.4% (n = 310,000). AID 2551, 2010; also: % is scaled to controls: 0 for no effect and ±100 for the full control effect; nearly all actives have a fitted effect of over 60% in size
Target sequence (P51450 whole entry, looked up, the tested form may be a part): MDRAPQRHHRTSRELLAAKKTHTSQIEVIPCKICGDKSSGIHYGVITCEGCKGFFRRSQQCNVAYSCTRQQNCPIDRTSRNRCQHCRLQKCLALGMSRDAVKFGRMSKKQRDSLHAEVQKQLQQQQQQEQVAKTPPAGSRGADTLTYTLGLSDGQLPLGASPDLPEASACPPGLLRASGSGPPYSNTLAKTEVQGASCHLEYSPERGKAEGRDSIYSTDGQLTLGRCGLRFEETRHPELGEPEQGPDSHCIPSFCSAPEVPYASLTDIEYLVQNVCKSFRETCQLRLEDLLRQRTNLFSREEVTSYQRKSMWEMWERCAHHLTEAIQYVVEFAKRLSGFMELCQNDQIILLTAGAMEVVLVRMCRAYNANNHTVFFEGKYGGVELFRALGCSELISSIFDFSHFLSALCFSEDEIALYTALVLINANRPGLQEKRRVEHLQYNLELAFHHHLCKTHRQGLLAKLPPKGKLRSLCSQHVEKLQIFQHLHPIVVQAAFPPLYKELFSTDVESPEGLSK
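Drosophila S2 cells stably expressing Gal4-DBD/mouse RORγ fusion under metallothionein promoter plus UAS-luciferase; compound 1 h, then 700 uM CuSO4 induction for 20 h at ambient temperature; inhibition read as reduced luminescence.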
BCR signal inh = qHTS Assay to Find Inhibitors of Chronic Active B-Cell Receptor Signaling; ABC-DLBCL IkBa-CBG/CBR reporter, luminescence ratio, 4 h; actives 0.05% (n = 340,000); Potency, µM (highest dose often 46.1 µM), without a hit: top-dose activity change, negative = inhibition, hits mostly inhibitors; active = well fitted inhibition curve with a large enough effect in the signal ratio, with a control signal flat, not every such curve was filed as active; inconclusive = small, poorly fitted or top-dose-only effect, or effect the other way, or a change in a side signal; the % refers to the signal ratio;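 also: plate controls were basal doxycycline-induced cells for no effect and cells given 10 µM MG132 for full effect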
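Cell line TMD8 (human ABC DLBCL), stably expressing tet-inducible CBG68-IkBa fusion and CBR; IMDM/0.5% FBS; cpd up to 46 uM; dox induction, 4 h, 37C/5% CO2; dual luminescence; green/red ratio; MG132 control.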
uPA surface inh = qHTS for Inhibitors of Cell Surface uPA Generation; cell surface uPA generation assay, qHTS; Potency, µM (highest dose often 38.3 µM), without a hit: at the highest dose activity change, negative = inhibition, actives largely listed as inhibitors; AID 540303, 2011; actives 0.31% (n = 330,000); active = well fitted inhibition curve with a large enough effect; inconclusive = small, poorly fitted or top-dose-only effect; inactive = no such curve, though single readings can be large or run the other way; tested in mouse RAW 264.7 cells; also: % is scaled to controls: 0 for no effect and ±100 for the full control effect; nearly all actives have a fitted effect of over 55% in size
Mito fusion yeast = qHTS Assay for Small Molecule Inhibitors of Mitochondrial Division or Activators of Mitochondrial Fusion. S. cerevisiae fusion-defective mutant growth rescue, CellTiterGlo 48 h. Potency, µM (doses to about 46.1 µM), inactives show at the highest dose growth rescue (activation), most hits filed as activators. actives 0.23% (n = 320,000). AID 485298, 2010; also: % of control where 0% means no effect; nearly all actives have a fitted effect of over 45% in size
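Read-out: ATP-based luminescence (CellTiterGlo, 10 min ambient) reporting growth of fusion-defective ts yeast after 48 hours at 37C on glycerol/ethanol YPEG medium in the presence of compound.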
An asterisk follows results filed as active; ? = inconclusive; . = no result shown. In the library only some 5.5% were active in any assay of this set; here they are far more common. Unless noted, calls follow the shape of the dose curve; as a rule, active = well fitted curve in the direction sought with a large enough effect; inconclusive = small, poorly fitted or top-dose-only effect, or another doubt; inactive = no such curve, though single readings can be large; an effect the other way counts as inactive or inconclusive. Potency is read from the fitted curve at half-maximal effect.

SMILES	a7 integrin act	VP16 counter	RORgamma inh	BCR signal inh	uPA surface inh	Mito fusion yeast
O=C(CCCn1c(=S)[nH]c2cc3c(cc2c1=O)OCO3)NCc1cccc(Cl)c1	9.2%	?	12.6µM*	0.2%	-3.5%	-2.1%
O=C(O)C1=C[C@H](c2cccs2)C[C@H](OCc2ccc(CO)cc2)O1	20.3%	10.2%	-32.9%	?	4.6%	10.0%
O=C(O)C(O)C(O)(Cc1ccc(O)cc1)C(=O)O (centres undefined)	.	?	-6.1%	.	.	.
O=C(O)[C@H]1O[C@@H](Oc2ccc3ccc(=O)oc3c2)[C@H](O)[C@@H](O)[C@@H]1O	.	3.6%	0.4%	.	.	.
CC[C@H](C)[C@@H]1NC(=O)[C@H](Cc2ccc(O)cc2)NC(=O)[C@@H](N)CSSC[C@@H](C(=O)N2CCC[C@H]2C(=O)N[C@@H](CC(C)C)C(=O)NCC(N)=O)NC(=O)[C@H](CC(N)=O)NC(=O)[C@H](CCC(N)=O)NC1=O	.	0.6%	10.3%	.	.	.
O=C(NC1CCCCC1)C(c1cccs1)N(C(=O)c1ccccn1)c1ccccc1 (centres undefined)	3.1%	-10.6%	29.2%	6.6%	8.6%	-1.1%
CCCn1c(SCC(=O)C(C)(C)C)nc2ccccc21	-10.9%	?	11.2µM*	-0.8%	-0.6%	-3.0%
CC(SC1=NCCS1)C(=O)Nc1nnc(-c2ccc(Br)cc2)s1 (centres undefined)	10.2%	10µM*	8.91µM*	18.7%	-9.4%	7.1%
Cc1ccc(C(=O)N/N=C/C=C/c2ccccc2)cc1	-19.5%	7.94µM*	3.16µM*	-2.3%	-1.5%	5.3%
CCOCCCN1CN(Cc2ccco2)CNC1=S	14.5%	-4.3%	11.2µM*	5.2%	6.0%	-0.4%
CCN(CC)c1ccc(Nc2cc3n(c(=O)n2)CCc2cc(OC)c(OC)cc2-3)cc1	-42.0%	4.2%	-11.7%	11.2µM*	-9.0%	2.9%
COc1cccc(NC(=S)NN2C(C)CCCC2C)c1 (centres undefined)	12.7%	5.62µM*	2.24µM*	-4.5%	-0.7%	-2.0%
COc1ccc(CCNC(=O)CCS(=O)(=O)c2ccc3c(c2)NC(=O)C(C)S3)cc1OC (centres undefined)	-32.9%	3.5%	20.6%	0.2%	3.5%	14.8%
C[C@@H](C1[C@@H](O)CC2C3C=CC4C[C@@H](O)CC[C@]4(C)[C@H]3CC[C@@]21C)[C@@H]1CCCCN1 (some centres undefined)	.	2.1%	8.3%	.	.	.
CC1CC(C)CN(S(=O)(=O)c2ccc(C(=O)OCC(=O)Nc3ccccc3)cc2)C1 (centres undefined)	2.0%	.	.	.	.	.
Cc1cccc(N2CCN(C(=O)c3cccn4c(=O)c5cc(Cl)ccc5nc34)CC2C)c1 (centres undefined)	.	.	.	-0.1%	.	.
Nc1nc(Cl)nc2c1ncn2C1OC(CO)C(O)C1F (centres undefined)	.	?	-34.3%	.	.	.
O=C(Cc1ccccc1)Nc1ccc2oc(-c3ccncc3)nc2c1	6.4%	0.1%	0.2%	16.7%	1.1%	29.0%
COC(=O)CCc1sc(NC2CCCCC2)nc1-c1ccc(OC)cc1	-38.2%	?	-75.5%	3.4%	-0.2%	2.5%
CCCOc1cccc(OCC(=O)Nc2nc3ccccc3[nH]2)c1	17.1%	?	10µM*	1.4%	-11.8%	5.8%
CCNc1nc(C#N)nc2c1ncn2-c1cc(F)cc(F)c1	.	.	.	?	5.7%	2.9%
C=CCn1c(-c2cccc(Cl)c2)n[nH]c1=S	-6.2%	7.08µM*	3.98µM*	-0.6%	3.0%	-17.0%
COc1cc(-c2n[nH]c(=S)n2C(C)c2ccccc2)cc(OC)c1OC (centres undefined)	-22.6%	12.6µM*	?	7.2%	9.6%	0.9%
COC1=CC(C)C2CC3OC(=O)CC4C(C)=C(OC)C(=O)C([C@]2(C)C1=O)[C@]34C (some centres undefined)	.	-7.8%	20.8%	.	.	.
Cc1cc(C)n2[nH]c(=O)c(N=Nc3ccccc3)c2n1	-8.4%	-4.1%	5.4%	?	5.1%	-1.1%
SMILES	a7 integrin act	VP16 counter	RORgamma inh	BCR signal inh	uPA surface inh	Mito fusion yeast
CC(NC(=O)c1sc2cc([N+](=O)[O-])ccc2c1Cl)C(C)(C)C (centres undefined)	0.0%	12.6µM*	?	-6.4%	0.2%	8.8%
COCCn1c(=O)c(-c2ccc(OC)cc2)nc2cnc(N3CCNCC3)nc21	.	-16.4%	-18.2%	.	.	.
O=C(CN(C(=O)CCC(=O)Nc1nccs1)c1ccc(F)cc1)NCc1ccc(F)cc1	-30.4%	-11.1%	26.6%	-1.4%	-9.8%	-7.7%
O=C(O)CCSc1ncnc2sc(-c3ccccc3)cc12	-19.1%	5.01µM*	1.78µM*	?	-1.0%	18.5%
CN(C)CCNC(=O)c1ccc(Sc2ccc(Br)cc2)c([N+](=O)[O-])c1	-63.2%	-21.0%	-30.7%	0.2%	-1.9%	19.0%
O=[N+]([O-])c1cccc(NC(=S)Nc2nc(-c3ccccc3Cl)cs2)c1	?	2.51µM*	2µM*	?	-9.4%	-5.2%
Brc1cccc(-c2nnco2)c1	2.1%	?	20µM*	2.9%	-4.2%	0.6%
C=CCn1c(SCC(=O)O)nnc1-c1ccc(C(C)(C)C)cc1	-20.1%	?	14.1µM*	?	-4.8%	-1.1%
CC1CCCCN1C(=S)Nc1ccc(OC(F)F)cc1 (centres undefined)	21.4%	-7.4%	-42.6%	?	-1.8%	0.9%
CCOC(=O)CS(=O)(=O)c1nc(-c2ccc(F)cc2)cc(C(F)(F)F)n1	-15.2%	5.01µM*	5.62µM*	?	-10.7%	-2.6%
Cc1ccc(CC(=O)Nc2nccs2)cc1C	13.6%	2.51µM*	?	?	1.3%	-2.8%
CC(=O)c1cccc(Nc2c3c(nc4ccccc24)CCC3)c1	-9.9%	1.2%	-24.5%	?	0.794µM*	-2.6%
CC(NC(=O)c1ccc([N+](=O)[O-])o1)C12CC3CC(CC(C3)C1)C2 (centres undefined)	-64.0%	-13.2%	2.51µM*	?	-9.5%	14.1µM*
O=C(Nc1nnc(-c2ccccn2)o1)c1ccc(Br)cc1	-6.2%	0.631µM*	0.631µM*	?	-6.2%	12.9%
Cc1cccc(NC(=O)COc2ccc(Br)cc2/C=N/O)c1	10.6%	5.01µM*	5.62µM*	?	-6.2%	?
Cc1cc(O)c(C(C)(C)C)cc1Sc1cc(C(C)(C)C)c(O)cc1C	.	?	10µM*	.	.	.
FC(F)(F)c1cc(NC(=S)NC23CC4CC(CC(C4)C2)C3)cc(C(F)(F)F)c1	.	?	-17.7%	.	.	.
CCOC(=O)c1cc(-c2ccc(F)cc2)n(CCC(=O)NC2CCC(C)CC2)c1C (centres undefined)	.	.	.	-8.1%	.	.
Cc1nnc(N=c2ssnc2Cl)o1	8.6%	.	.	-5.7%	-8.2%	-19.2%
